IL-1B inflam inh = blocks inflammasome-driven IL-1 beta release | THP-1 LPS/ATP IL-1B secretion, AlphaLISA, 16 h; stronger effect = lower value | 4.7% of 360,000 active | AID 743279 | activity change, % at 57.5 µM; in the data active = activity change below about -50%; inconclusive = mostly about -30% to -49%
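THP-1 cells pretreated 1 hr with compounds (up to 57.5 uM final), then stimulated with LPS (250 ng/mL final) plus ATP (1.25 mM final); secreted IL-1B measured by AlphaLISA after 16 hr, decreased signal indicating inhibition.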
TDP1 cell CPT = growth inhibition of DT40 Tdp1-/-;hTDP1 cells with camptothecin (screen for TDP1 inhibitors); chicken DT40 Tdp1-/-;hTDP1 cells + 20 nM CPT, ATP luminescence, 48 h; Potency, µM (titrated, usually from 46.2 µM), most hits filed as inhibitors; 12% of 420,000 active; AID 686979; note: nearly all actives have a fitted effect of over 55% in size
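Cell growth measured by CellTiter-Glo luminescence after a minimum 48 h, 37 C compound exposure with 20 nM CPT in Tdp1-knockout DT40 cells stably expressing hTDP1, seeded 400/well; qHTS titration format.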
ELG1 repair inh = blocks ELG1-dependent DNA repair in HEK293T cells | HEK293T ELG1-luciferase reporter, luminescence, 16 h; DNA damage induced by 5-fluorouridine | Potency, µM (doses to about 46.1 µM), actives largely listed as inhibitors | 2.3% of 330,000 active; note: nearly all actives have a fitted effect of over 55% in size
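DMSO vehicle served as the neutral condition. Each well held 2,000 cells given 5-fluorouridine plus compound; after 16 hr at 37 °C/5% CO2, ONE-Glo was added and luciferase measured 30 min later.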
TDP1 cell noCPT = qHTS for Inhibitors of human tyrosyl-DNA phosphodiesterase 1 (TDP1): qHTS in cells in absence of CPT; DT40 Tdp1-/- hTDP1 cells, no CPT, ATP luminescence, 48 h; Potency, µM (highest dose often 46.2 µM), usual class: inhibitors; 15% of 420,000 active; AID 686978, 2013; note: nearly all actives have a fitted effect of over 55% in size
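Readout: luminescence from CellTiter-Glo after 30 min in the dark at RT. Cells: DT40 Tdp1-/- with stable hTDP1, 400/well. Exposure: compounds alone, ≥48 hr, 37 °C.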
HT1080 IDH1KD tx = toxicity to HT-1080 IDH1 knockdown cells (counter line); HT-1080 IDH1 knockdown viability, ATP luminescence, 48 h; Potency, µM (series often up to 46.1 µM), most hits filed as cytotoxic; 2% of 360,000 active; AID 686971
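In this qHTS, HT-1080 cells depleted of IDH1 are exposed for 48 h at 37 °C to compound titrations. Toxicity is scored from CellTiter-Glo luminescence, with DMSO as full viability and medium alone as none.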
HT1080-NT tox = kills 2HG-producing HT-1080-NT fibrosarcoma cells | Potency, µM (doses to about 46.1 µM), hits mostly cytotoxic | HT-1080-NT fibrosarcoma viability, CellTiter-Glo ATP luminescence, 48 h | 1.6% of 360,000 active | AID 686970;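 note: NT is the 2HG producing partner of a matched IDH1 knockdown line; nearly all actives have a fitted effect of over 55% in size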
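750 cells/well, RPMI + 5% FBS; 2 h settle, compound pin-transfer, 48 h at 37 degrees C. CellTiter-Glo 10 min RT, luminescence. Normalized to DMSO and media-only wells.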
Large screens that a line does not name were inactive. Most compounds without a hit are left out; they make up all but 19% or so of the library. Unless noted, calls come from the whole dose curve; as a rule, active = well fitted curve in the direction sought with a large enough effect; inconclusive = small, poorly fitted or top-dose-only effect, or another doubt; inactive = no such curve, though single readings can be large; an effect the other way counts as inactive or inconclusive.

CC(Sc1nc(N)c2c3c(sc2n1)CSC(C)(C)C3)C(=O)Nc1ccccc1 (stereo not drawn)	IL-1B inflam inh inconclusive, TDP1 cell CPT 18.4µM, ELG1 repair inh inconclusive, TDP1 cell noCPT 13µM
COc1ccc(-c2cc3c(=O)n(CC(=O)N4CCCCC4)ncn3n2)cc1	ELG1 repair inh inconclusive
CC[C@]12c3[nH]c4cc(-c5ccco5)ccc4c3CCN1C(=O)[C@@H](CC(=O)NC(C)(C)C)C[C@@H]2C(=O)N1CCN(C(=O)C2CC2)CC1	TDP1 cell CPT 14.6µM, ELG1 repair inh inconclusive, TDP1 cell noCPT 20.6µM
CCOc1ccccc1Nc1sc(C(=O)c2ccc(Cl)cc2)c(N)c1C(=O)NCCc1ccccc1	TDP1 cell CPT 4.61µM, TDP1 cell noCPT 20.6µM (no result: IL-1B inflam inh, ELG1 repair inh, HT1080 IDH1KD tx, HT1080-NT tox)
O=C(N/N=C/c1cn(Cc2ccccc2)c2ccccc12)c1ccncc1	ELG1 repair inh 18µM, TDP1 cell noCPT inconclusive
COc1ccc(N=Cc2nc(-c3ccco3)oc2O)cc1	TDP1 cell CPT inconclusive, ELG1 repair inh inconclusive, TDP1 cell noCPT 29µM, HT1080 IDH1KD tx inconclusive
Cc1ccc(NC2=C/C(=N/S(=O)(=O)c3cccs3)c3ccccc3C2=O)cc1C	TDP1 cell CPT inconclusive, ELG1 repair inh inconclusive, TDP1 cell noCPT 7.3µM
COc1ccc(-n2ncc3c(NC(C)(C)CO)ncnc32)cc1	none (no result: IL-1B inflam inh, ELG1 repair inh, HT1080 IDH1KD tx, HT1080-NT tox)
COc1ccc(S(=O)(=O)Nc2cccc(N(C)S(C)(=O)=O)c2)cc1Br	TDP1 cell CPT inconclusive, ELG1 repair inh inconclusive, TDP1 cell noCPT 20.6µM
CCNC(=O)C/C(C)=N/NC(=O)C(=O)Nc1ccc(CC)cc1	ELG1 repair inh inconclusive
Cc1[nH]c2c(Br)cccc2c1[C@H]1[C@@H](CC#N)C1(C)C	TDP1 cell CPT 16µM, ELG1 repair inh inconclusive, TDP1 cell noCPT inconclusive, HT1080 IDH1KD tx inconclusive, HT1080-NT tox inconclusive
CCOC(=O)N1CCN(S(=O)(=O)N2CCCC(C(=O)NCCCN3CC(C)CC(C)C3)C2)CC1 (stereo not drawn)	none
N#C/C(=C\c1ccco1)Sc1nc2ccccc2s1	IL-1B inflam inh -65.5, ELG1 repair inh inconclusive
COc1ccc(NC(=O)c2c(NCc3cccc(F)c3)sc3c2CCC3)c(OC)c1	TDP1 cell CPT 13µM, TDP1 cell noCPT 10µM (no result: IL-1B inflam inh, ELG1 repair inh, HT1080 IDH1KD tx, HT1080-NT tox)
O=C(NN1C(=O)/C(=C/c2cccs2)SC1=S)c1ccccc1	TDP1 cell noCPT inconclusive
COc1ccc(CCNS(=O)(=O)c2cc(-c3onc(C)c3C)ccc2OC)cc1OC	TDP1 cell noCPT inconclusive (no result: IL-1B inflam inh, ELG1 repair inh, HT1080 IDH1KD tx, HT1080-NT tox)
Cc1ccc(OCCn2cc(C=O)c3ccccc32)cc1	TDP1 cell CPT inconclusive, TDP1 cell noCPT inconclusive
O=C(c1cccc(S(=O)(=O)N2CCOCC2)c1)N1CCCc2ccccc21	none
O=C(CN(C(=O)c1ccccc1Cl)N1C(=O)CCCC1=O)c1ccc(Cl)cc1	none
CC(C)N(C(=O)CSc1ncnc2sc(-c3ccccc3)cc12)C(C)C	TDP1 cell CPT inconclusive, TDP1 cell noCPT 15µM
O=C(Nc1cccc(OC(F)(F)F)c1)C1Cc2c(-c3cccc(F)c3)ccnc2O1 (stereo not drawn)	IL-1B inflam inh -89, TDP1 cell CPT inconclusive, TDP1 cell noCPT inconclusive, HT1080 IDH1KD tx inconclusive, HT1080-NT tox inconclusive (no result: ELG1 repair inh)
COCCNc1nc(NCc2cccs2)nc2ccsc12	IL-1B inflam inh -90, TDP1 cell CPT inconclusive, TDP1 cell noCPT 26µM (no result: ELG1 repair inh)
N#Cc1ccc(-c2ccc(OCC3CNC(=O)O3)cc2)cc1 (stereo not drawn)	TDP1 cell CPT 8.2µM, ELG1 repair inh inconclusive, TDP1 cell noCPT 13µM
CN(C(=O)COC(=O)/C=C/c1ccc(C(F)(F)F)cc1)C1CCS(=O)(=O)C1 (stereo not drawn)	TDP1 cell CPT inconclusive
Cc1ccc2ccccc2[n+]1CCCS(=O)(=O)[O-]	none
Cc1ccc(C(=O)N/C(=C\c2ccc(C)o2)C(=O)O)cc1	none
